According to PubChem BioAssay AID1851 (National Center for Advancing Translational Sciences (NCATS), 2009):
Out of some 16,000 compounds screened, about 5,700 (36%) were called active. About 24% were inconclusive and are not listed. The call rests on the fitted dose curve; in most records, active means well fitted curve in the direction sought with a large enough effect; inconclusive means small, poorly fitted or top-dose-only effect, or effect the other way; inactive means no such curve, though single readings can be large or run the other way. The list shows a part of the results.

Each compound was assayed against Cytochrome P450 1A2 (Homo sapiens) (UniProt P05177) (assay: Cytochrome panel assay with activity outcomes). Details: recombinant CYP, pro-luciferin dealkylation, luminescence, p450-cyp1a2; series mostly up to 57.1 µM.
Cytochrome P450 1A2 (Homo sapiens), sequence (P05177 whole entry, looked up): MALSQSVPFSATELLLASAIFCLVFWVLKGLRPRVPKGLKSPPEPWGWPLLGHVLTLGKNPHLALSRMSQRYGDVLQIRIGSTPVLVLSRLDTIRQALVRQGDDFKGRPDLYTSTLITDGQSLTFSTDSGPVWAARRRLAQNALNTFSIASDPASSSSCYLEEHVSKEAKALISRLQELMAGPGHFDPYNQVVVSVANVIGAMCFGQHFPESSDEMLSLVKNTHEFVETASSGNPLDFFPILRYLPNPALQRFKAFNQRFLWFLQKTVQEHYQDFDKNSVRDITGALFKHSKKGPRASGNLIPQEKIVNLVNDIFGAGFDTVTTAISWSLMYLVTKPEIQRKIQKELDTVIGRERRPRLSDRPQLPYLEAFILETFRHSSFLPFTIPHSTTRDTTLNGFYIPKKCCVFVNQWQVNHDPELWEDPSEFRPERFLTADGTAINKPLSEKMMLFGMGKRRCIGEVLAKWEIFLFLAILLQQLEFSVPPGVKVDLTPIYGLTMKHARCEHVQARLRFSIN
On the % scale 0 is the no-effect control and ±100 the full control effect.

Row | SMILES | AC50 | activity, negative = inhibition
1 | CC(=O)COC(=O)CCc1nc2ccccc2[nH]c1=O | 6310 nM (active) | –
2 | CCc1ncc(CO)n1Cc1cccc2ccccc12 | – | -6.53% [at 11.4 µM] (inactive)
3 | CCOC(=O)COc1ccc(/C=C/[N+](=O)[O-])c(OCC(=O)OCC)c1 | 3160 nM (active) | –
4 | CCCN=Cc1c(CCC)[nH]n(-c2nc3ccccc3s2)c1=O | 562 nM (active) | –
5 | CN(C)c1ccc(-c2cncnc2NCCN2CCOCC2)cc1 | 15800 nM (active) | –
6 | COc1ccc(OC)c(CNC(=O)CCNC(=O)Cn2ccc3ccccc3c2=O)c1 | inactive | –
7 | CC(=O)N=c1sc(S(N)(=O)=O)nn1C | inactive | –
8 | COc1ccccc1-c1cc(NCc2cccs2)ncn1 | 1580 nM (active) | –
9 | C[N+](C)(N)CCC[N+](C)(C)N | – | -12% [at 11.4 µM] (inactive)
10 | CNC(C)c1cc(OC)ccc1OC (centres undefined) | inactive | –
11 | CC(=O)c1cc(C#N)c(Oc2ccc(F)cc2)nc1C | 2240 nM (active) | –
12 | COc1ccc(-c2cc(C(F)(F)F)nc(NC3CCCC3)n2)cc1OC | 2820 nM (active) | –
13 | O=C1CC[C@H](N2C(=O)c3ccccc3C2=O)C(=O)N1 | inactive | –
14 | CN(C)c1ccc(-c2nccc(NCc3cccs3)n2)cc1 | 398 nM (active) | –
15 | COc1ccccc1CNc1ccnc(-c2ccc(N(C)C)cc2)n1 | 794 nM (active) | –
16 | C=CCn1c(Cc2ccc(OC)cc2)nnc1SCC(=O)c1cccc([N+](=O)[O-])c1 | inactive | –
17 | CC(C)c1ccc(Cn2ccc3c4c(N)nc(NC5CC5)nc4ccc32)cc1 | 1580 nM (active) | –
18 | CCCCCOc1ccc(NC(=O)C(=O)NCCC2=CCCCC2)cc1 | inactive | –
19 | Cc1noc(C)c1-c1nc(N(C)C)c2ccccc2n1 | 39.8 nM (active) | –
20 | O=C(c1ccco1)N1CCC2(CC1)CN(c1ccccc1)C2 | inactive | –
21 | Cc1ccc(-c2nnc(-c3ccc(NC(=O)c4cccs4)cc3)o2)cc1 | inactive | –
22 | NC(N)=NC(=O)c1nc(Cl)c(N2CCCCCC2)nc1N | 1000 nM (active) | –

Row | SMILES | AC50 | activity, negative = inhibition
23 | O=C1C=C(NCC2CCCO2)C2(CCCCC2)O1 (centres undefined) | inactive | –
24 | COCCn1c(=O)c(C)nc2cnc(Nc3cccc(OC)c3)nc21 | 1000 nM (active) | –
25 | C[N+]1(C)CCC[C@@H](OC(=O)C(O)(c2ccccc2)c2ccccc2)C1 | inactive | –
26 | CCOC(=O)C1=C2SCC(=O)N2C(N)=C(C#N)C1 | 1260 nM (active) | –
27 | CCCC[C@@H]1C[C@H]1C(NC(=O)c1ccco1)c1ccc(Cl)cc1 (some centres undefined) | 794 nM (active) | –
28 | Cc1nn(-c2ccc(Cl)cc2)c2sc(C(=O)c3c(N)n(C)c(=O)n(C)c3=O)cc12 | inactive | –
29 | O=[N+]([O-])c1ccc(N2CCOCC2)nc1 | 11200 nM (active) | –
30 | Cc1cnc(CNc2ncnc3ccc(-c4ccoc4)cc23)cn1 | 12600 nM (active) | –
31 | Cc1ccc(C(=O)N/N=C/c2ccc([N+](=O)[O-])s2)cc1 | 2820 nM (active) | –
32 | CCNc1ncc2nc(C)c(=O)n(Cc3cccs3)c2n1 | 2000 nM (active) | –
33 | Cc1cnc(CNc2nc(-c3cccnc3)nc3ccccc23)cn1 | 2510 nM (active) | –
34 | S=C(NCc1ccccn1)Nc1cccc(Cl)c1 | 2820 nM (active) | –
35 | S=C(Nc1ccccc1)Nc1ccccc1C#Cc1ccccc1 | 501 nM (active) | –
36 | CCOC(=O)c1cccc2c1-c1ccccc1/C2=N/O | 1580 nM (active) | –
37 | Clc1ccc(CSc2nccn2Cc2ccccc2)cc1 | 25100 nM (active) | –
38 | COCc1cc(=O)[nH]c2cc(NC(=O)C(F)(F)F)c(C)cc12 | 11200 nM (active) | –
39 | COc1cc(NCCC(=O)O)c2ncccc2c1 | – | -18.1% [at 11.4 µM] (inactive)
40 | Clc1ccc(Cn2c(CN3CCCC3)nc3ccccc32)cc1 | 10000 nM (active) | –
41 | COc1cc(NC(=O)c2cc3nc(-c4ccccc4)cc(-c4ccccc4)n3n2)cc(OC)c1OC | inactive | –
42 | COc1ccc(C(C(=O)NC2CCCCC2)N(C(=O)c2sc(C)nc2C)c2ccc(OC)cc2)cc1 (centres undefined) | inactive | –
43 | COc1ccc(Oc2ncc3nc(-c4ccc(Cl)cc4)c(=O)n(C)c3n2)cc1 | 631 nM (active) | –
44 | Cc1ccccc1NC(=O)CSc1nnc(-c2ccccc2)n1-c1ccccc1 | inactive | –

Row | SMILES | AC50 | activity, negative = inhibition
45 | CO[C@H]1COC(=O)[C@H](C)NC(=O)C/C=C\[C@@H](C)[C@@H](NS(=O)(=O)c2ccc(C)cc2)COC(=O)C/C=C\[C@@H]1C | – | -0.0135% [at 11.4 µM] (inactive)
46 | N#CC(CC(=O)O)=C(c1ccccc1)c1ccccc1 | – | -14.5% [at 2.29 µM] (inactive)
47 | CCNc1ncc2nc(CCc3ccccc3)c(=O)n(-c3ccccc3)c2n1 | 1260 nM (active) | –
48 | c1cncc(-c2nccc(NCc3cccs3)n2)c1 | 200 nM (active) | –
49 | CCOC(=O)COc1c(OC)cc(Cl)cc1C1Nc2ccccc2C(=O)N1c1ccc(F)cc1 (centres undefined) | inactive | –
50 | COCCNC(=O)c1cn(Cc2c(F)cccc2Cl)nn1 | inactive | –
51 | CN(CCO)Cc1ncccc1O | – | -10% [at 2.29 µM] (inactive)
52 | CN(C)c1ccc(O)c2c1C[C@H]1C[C@H]3[C@@H](N(C)C)C(=O)C(C(N)=O)=C(O)[C@]3(O)C(=O)C1=C2O | inactive | –
53 | N[C@@H]1CONC1=O | inactive | –
54 | CCOC(=O)N/N=C/c1ccccc1F | 6310 nM (active) | –
55 | Cc1ccc(CNC(=O)COC(=O)c2cnccn2)cc1 | 10000 nM (active) | –
56 | CCOC(=O)C1=C(C)C(c2ccccc2OC)NC(=S)N1 (centres undefined) | inactive | –
57 | Cc1ccccc1OCCCn1c(=O)sc2ccccc21 | 3160 nM (active) | –
58 | CCCCNc1ccc(C(=O)OCCOCCOCCOCCOCCOCCOCCOCCOCCOC)cc1 | – | 3.14% [at 25.6 µM] (inactive)
59 | CCCCCCCOC1(c2ccccc2)OC(=O)c2ccccc21 (centres undefined) | inactive | –
60 | Oc1c(Br)cc(Br)cc1CN(Cc1cc(Br)cc(Br)c1O)C1CCCCC1 | 3160 nM (active) | –
61 | NC(N)=NC[C@@H]1CCCCCCN1 | – | -17.8% [at 11.4 µM] (inactive)
62 | Cc1c(Cl)cccc1Nc1ccccc1C(=O)O | 3160 nM (active) | –
63 | COc1ccc(S(=O)(=O)N2CCC[C@H]2C(=O)NC2=NCCS2)cc1 | inactive | –
64 | COc1cccc(C(C(=O)Nc2ccc(F)cc2)N(C(=O)Cn2nnc3ccccc32)C2CC2)c1 (centres undefined) | inactive | –
